# In PubChem BioAssay (NCATS):
# A number with no mark means an inactive call. Records with an inconclusive call do not appear. A call without a number means that no potency is given here. Active and inactive are the calls of the source. Unless noted, calls follow the shape of the dose curve; as a rule, active = well fitted curve in the direction sought with a large enough effect; inconclusive = small, poorly fitted or top-dose-only effect, or another doubt; inactive = no such curve, though single readings can be large; an effect the other way counts as inactive or inconclusive.
# What was measured:
# [1] = molecular target: Guanine nucleotide-binding protein G(i) subunit alpha-1 (Homo sapiens) (UniProt P63096); assay: qHTS Assay for Inhibitors of RGS12 GoLoco Motif Activity (Green Fluorophore) (AID 879);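 also: negative values mean loss of peptide binding seen as reduced polarization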
# Summary of the method: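 Fluorescence polarization assay: 50 nM Gαi1 with 10 nM FITC-labeled RGS12 GoLoco peptide in 10 mM Tris pH 7.5, 150 mM NaCl, 0.1 mM GDP, 0.05% NP40, 10 min at room temperature with compound.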
# [2] = molecular target: Cytochrome P450 2C9 (Homo sapiens) (UniProt P11712); assay: qHTS Assay for Inhibitors and Substrates of Cytochrome P450 2C9 (AID 883); also: nearly all actives have a fitted effect of over 60% in size; also: potency is read from the fitted curve at half-maximal effect
# Summary of the method: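 A luminogenic readout tracked human CYP2C9 (10nM) converting deoxyluciferin (100uM, at KM) in 25mM KPO4 during 60 min at 37C with regenerated NADPH. Values normalized to 57uM sulphaphenazole as complete inhibition.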
# [3] = qHTS Assay for Identification of Small Molecule Agonists for Thrombopoietin (TPO) Signaling Pathway (AID 917)
# Summary of the method: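 Reporter: GpIIb promoter–luciferase in murine Ba/F3 expressing human TPO receptor. Pre-starved of IL-3 overnight; compounds with 26 pM TPO, 24 hrs, 37 C/5% CO2; luminescence read.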
# [4] = molecular target: Muscarinic acetylcholine receptor M1 (Rattus norvegicus) (UniProt P08482); assay: qHTS Assay for Antagonists of Acetylcholine Muscarinic M1 Receptor: Measurement of IP-One Response (AID 944); also: nearly all actives have a fitted effect of over 75% in size
# Summary of the method: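 Steps: plate transfected CHO-M1 cells overnight; add test compound, 10 min; add carbachol (200 nM, EC80) in stimulation buffer with LiCl; incubate 30 min; add labelled IP1 tracer and anti-IP1 antibody in lysis buffer; read HTRF after 10 min.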
# [5] = molecular target: Pyruvate kinase (Leishmania mexicana) (UniProt Q27686); assay: qHTS Validation Assay for Inhibitors of Leishmania Mexicana Pyruvate Kinase (AID 945)
# Summary of the method: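 Compounds are tested as eight-point concentration series. Reactions contain 0.2 nM LmPYK E451W, 0.5 mM PEP, 0.1 mM ADP, 7 mM MgCl2 and 50 mM KCl at pH 7.2, run 1 h at room temperature, then read by PKLight luminescence.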
# [6] = molecular target: alpha-glucosidase (Oryza sativa, rice) (UniProt Q653V4); assay: Counterscreen for Glucocerebrosidase Inhibitors: qHTS Assay for Rice alpha-Glucosidase at pH 5.0 (AID 997)
# Summary of the method: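 Rice alpha-glucosidase (4 nM final) with 400 uM 4-methylumbelliferyl-alpha-D-glucopyranoside in citrate buffer pH 5.0, 20 min at room temperature, stopped at pH 10; fluorescence 365/440 nm, compounds 0.7 nM–77 uM, AC50 from Hill fits.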
# [7] = Confirmation and Secondary Assay for Modulators of Hemoglobin Beta Chain Splicing at IVS2 654 locus (AID 910);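 also: per-well total GFP intensity by laser scanning cytometry after 2-day treatment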
# Summary of the method: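 HeLa cells stably carrying EGFP interrupted by mutant beta-globin IVS2-654 intron (CMV-driven) were treated with compound for 2 days at 37C; corrected splicing was scored as total peak GFP intensity per well (488 nm excitation, 500-520 nm emission).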
# [8] = Confirmation and Secondary Assay for Modulators of Hemoglobin Beta Chain Splicing at IVS2 705 locus (AID 930);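 also: HeLa cells stably expressing the EGFP-705 splicing reporter; GFP fluorescence per well restored by corrected splicing of the IVS2-705 intron in EGFP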
# Summary of the method: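 Fluorescence gain (488 nm laser, 500-520 nm PMT) reflects restored correct splicing of a mutant IVS2-705 intron inside EGFP in stably transfected HeLa cells after 2-day compound treatment.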
# [9] = molecular target: Pyruvate kinase PKM (Homo sapiens) (UniProt P14618); assay: qHTS Assay for Activators of Human Muscle Pyruvate Kinase (AID 954; active = well fitted curve in the direction sought with a large enough effect, not every such curve was filed as active)
# Summary of the method: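 Reaction: 0.1 nM purified PKM2 with 0.5 mM phosphoenolpyruvate and 0.1 mM ADP, room temperature, 1 h. Readout: luciferase-based ATP luminescence after stop reagent. Activators judged against a 0.3 nM enzyme column.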
# [10] = molecular target: Alpha-galactosidase A (Homo sapiens) (UniProt P06280); assay: Counterscreen for Glucocerebrosidase Inhibitors: qHTS Assay for Human alpha-Galactosidase at pH 4.5 (AID 992)
# Summary of the method: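 Concentration-response curves (0.7 nM to 77 uM final) were modeled with the Hill equation to give AC50. Reactions: 2 nM enzyme, 80 uM fluorogenic alpha-galactoside, pH 4.5 citric acid buffer, 20 min, room temperature.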
# [11] = molecular target: DNA repair nuclease/redox regulator APEX1 (Homo sapiens) (UniProt P27695); assay: qHTS Validation Assay for Inhibitors of the Human Apurinic/apyrimidinic Endonuclease 1 (APE1) (AID 1705;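 also: TAMRA fluorescence gain over two minutes as APE1 cuts a quenched THF abasic duplex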)
# Summary of the method: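 Activity read as rising fluorescence (598 nm emission, 525 nm excitation) from incision of a TAMRA/BHQ-2 duplex carrying a THF abasic site (50 nM). Compound and enzyme sat 15 min at RT before substrate start; signal change between first and third 60-s reads.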
# [12] = molecular target: ATP-dependent DNA helicase Q1 (Homo sapiens) (UniProt P46063); assay: qHTS Validation Assay for Inhibitors of RecQ-Like Dna Helicase 1 (RECQ1) (AID 2353)
# Summary of the method: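 50 nM RECQ1T1 preincubated 15 min with compound in Tris pH 8.0 buffer with MgCl2, DTT, Tween-20 and 2.5 ug/ml poly(dI-dC); started with 200 nM TAMRA/BHQ-2 forked duplex and 2 mM ATP. Unwinding read as fluorescence (525/598 nm), two reads 2 h apart.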
# [13] = Quantitative high throughput screen for delayed death inhibitors of the malarial parasite plastid, 48 hour incubation (AID 488752); also: nearly all actives have a fitted effect of over 65% in size
# Summary of the method: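 One parasite generation (48 h, 37 C, 5% CO2) of luciferase-reporter P. falciparum in erythrocytes is run with test compound; decreased luminescence indicates inhibited growth.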
# [14] = molecular target: Rap guanine nucleotide exchange factor 4 (Homo sapiens) (UniProt Q8WZA2); assay: Confirmatory qHTS for antagonist of cAMP-regulated guanine nucleotide exchange factor 4 (EPAC2) (AID 1645885); also: nearly all actives have a fitted effect of over 25% in size
# [15] = qHTS profiling for inhibitors of Plasmodium falciparum proliferation (AID 504749); also: nearly all actives have a fitted effect of over 60% in size; conditions: P. falciparum in erythrocytes, SYBR Green DNA, 72 h, at 28.7 µM (top of the series)
# Summary of the method: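 P. falciparum-infected erythrocytes (0.3% parasitemia, 2.5% hematocrit final) were exposed to compounds for 72 h at 37 C in 5% CO2, then lysed with SYBR Green buffer overnight at room temperature; parasite DNA fluorescence was normalized to artemisinin and DMSO controls.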
# [16] = molecular target: Glutathione peroxidase 1 (Homo sapiens) (UniProt P07203); assay: Primary qHTS Assay for Inhibitors of Recombinant Selenoprotein Glutathione Peroxidase 1 (GPX1) (AID 1845191); also: nearly all actives have a fitted effect of over 65% in size
# Summary of the method: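 Recombinant GPX1 (10 nM final) was preincubated with compound for 30 min at room temperature, then reacted with 1 mM GSH, 0.5 mM CHP, 0.5 mM NADPH and 100 nM glutathione reductase; NADPH fluorescence (340/450 nm) was read at 0 and 15 min.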
# [17] = molecular target: Cytochrome P450 2D6 (Homo sapiens) (UniProt P10635); assay: Cytochrome P450 family 2 subfamily D member 6 (CYP2D6) small molecule antagonists: luciferase biochemical (cell-free) qHTS assay (AID 1645840; active = well fitted curve in the direction sought with a large enough effect in the repeat runs; an effect the other way counts as inactive or inconclusive; also: nearly all actives have a fitted effect of over 55% in size)
# Summary of the method: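 P450-Glo luminescent screen: recombinant CYP2D6 enzyme–proluciferin substrate mix preincubated with compound 10 min at room temperature, then NADPH regeneration added for 1 h at room temperature. Detection reagent added for 20 min; luciferin light read as relative luminescence units.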
# [18] = molecular target: Cytochrome P450 2C9 (Homo sapiens) (UniProt P11712); assay: Cytochrome P450 family 2 subfamily C member 9 (CYP2C9) small molecule antagonists: luciferase biochemical (cell-free) qHTS assay (AID 1645842; active = well fitted curve in the direction sought with a large enough effect in the repeat runs; an effect the other way counts as inactive or inconclusive; also: nearly all actives have a fitted effect of over 55% in size)
# Summary of the method: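 Luminescence, after 20 min with luciferin detection reagent, reflected CYP2C9 turnover during a 1 h NADPH-driven reaction at 37C. Enzyme-substrate mix contained 0.4% bovine serum albumin and was preincubated with compound 10 min at room temperature.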
# [19] = Primary qHTS for inhibitors of nuclear receptor binding SET domain protein 2 (NSD2) in an isogenic RCH-ACV NSD2 p.E1099K mutant (9B) (AID 1645876); also: potency is read from the fitted curve at half-maximal effect; nearly all actives have a fitted effect of over 70% in size
# [20] = Primary qHTS for inhibitors of nuclear receptor binding SET domain protein 2 (NSD2) in an RCH-ACV wild type WT cells (2C) (AID 1645877); also: potency is read from the fitted curve at half-maximal effect; nearly all actives have a fitted effect of over 70% in size
# Chain of Guanine nucleotide-binding protein G(i) subunit alpha-1 (Homo sapiens) (P63096 whole entry, looked up): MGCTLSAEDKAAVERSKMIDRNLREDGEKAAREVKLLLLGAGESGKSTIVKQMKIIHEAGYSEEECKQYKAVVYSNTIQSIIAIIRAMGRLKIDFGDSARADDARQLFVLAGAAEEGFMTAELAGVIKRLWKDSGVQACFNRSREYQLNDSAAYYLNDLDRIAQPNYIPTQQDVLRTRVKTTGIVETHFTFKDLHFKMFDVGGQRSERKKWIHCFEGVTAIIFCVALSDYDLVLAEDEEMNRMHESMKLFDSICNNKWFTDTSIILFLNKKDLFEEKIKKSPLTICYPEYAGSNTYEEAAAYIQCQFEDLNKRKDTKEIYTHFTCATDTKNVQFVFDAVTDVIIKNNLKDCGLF
# Chain of Cytochrome P450 2C9 (Homo sapiens) (P11712 whole entry, looked up): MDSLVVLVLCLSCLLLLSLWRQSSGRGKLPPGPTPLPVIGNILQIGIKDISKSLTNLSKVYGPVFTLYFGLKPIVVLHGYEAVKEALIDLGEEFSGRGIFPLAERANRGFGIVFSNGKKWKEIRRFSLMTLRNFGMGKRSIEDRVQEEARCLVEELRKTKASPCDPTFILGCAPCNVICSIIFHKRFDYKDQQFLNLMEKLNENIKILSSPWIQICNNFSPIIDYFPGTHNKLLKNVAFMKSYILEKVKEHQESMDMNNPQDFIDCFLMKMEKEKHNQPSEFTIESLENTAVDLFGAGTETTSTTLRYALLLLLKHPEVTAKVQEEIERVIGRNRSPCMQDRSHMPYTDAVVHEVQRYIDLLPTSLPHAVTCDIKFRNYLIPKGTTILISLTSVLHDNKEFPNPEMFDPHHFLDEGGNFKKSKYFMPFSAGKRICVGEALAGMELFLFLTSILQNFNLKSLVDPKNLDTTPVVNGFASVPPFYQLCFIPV
# Chain of Muscarinic acetylcholine receptor M1 (Rattus norvegicus) (P08482 whole entry, looked up): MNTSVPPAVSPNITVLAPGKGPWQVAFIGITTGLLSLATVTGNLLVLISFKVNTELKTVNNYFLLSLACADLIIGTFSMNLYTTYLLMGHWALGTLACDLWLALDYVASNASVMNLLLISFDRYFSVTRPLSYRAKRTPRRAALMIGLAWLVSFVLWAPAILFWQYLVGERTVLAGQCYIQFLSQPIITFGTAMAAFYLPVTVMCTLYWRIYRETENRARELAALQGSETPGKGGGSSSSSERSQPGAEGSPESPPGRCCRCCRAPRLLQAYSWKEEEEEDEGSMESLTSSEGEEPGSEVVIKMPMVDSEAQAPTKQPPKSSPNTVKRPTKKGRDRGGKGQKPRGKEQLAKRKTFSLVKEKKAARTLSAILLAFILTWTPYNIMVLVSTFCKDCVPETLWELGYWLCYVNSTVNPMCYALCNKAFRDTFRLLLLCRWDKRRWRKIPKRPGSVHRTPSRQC
# Chain of Rap guanine nucleotide exchange factor 4 (Homo sapiens) (Q8WZA2 whole entry, looked up): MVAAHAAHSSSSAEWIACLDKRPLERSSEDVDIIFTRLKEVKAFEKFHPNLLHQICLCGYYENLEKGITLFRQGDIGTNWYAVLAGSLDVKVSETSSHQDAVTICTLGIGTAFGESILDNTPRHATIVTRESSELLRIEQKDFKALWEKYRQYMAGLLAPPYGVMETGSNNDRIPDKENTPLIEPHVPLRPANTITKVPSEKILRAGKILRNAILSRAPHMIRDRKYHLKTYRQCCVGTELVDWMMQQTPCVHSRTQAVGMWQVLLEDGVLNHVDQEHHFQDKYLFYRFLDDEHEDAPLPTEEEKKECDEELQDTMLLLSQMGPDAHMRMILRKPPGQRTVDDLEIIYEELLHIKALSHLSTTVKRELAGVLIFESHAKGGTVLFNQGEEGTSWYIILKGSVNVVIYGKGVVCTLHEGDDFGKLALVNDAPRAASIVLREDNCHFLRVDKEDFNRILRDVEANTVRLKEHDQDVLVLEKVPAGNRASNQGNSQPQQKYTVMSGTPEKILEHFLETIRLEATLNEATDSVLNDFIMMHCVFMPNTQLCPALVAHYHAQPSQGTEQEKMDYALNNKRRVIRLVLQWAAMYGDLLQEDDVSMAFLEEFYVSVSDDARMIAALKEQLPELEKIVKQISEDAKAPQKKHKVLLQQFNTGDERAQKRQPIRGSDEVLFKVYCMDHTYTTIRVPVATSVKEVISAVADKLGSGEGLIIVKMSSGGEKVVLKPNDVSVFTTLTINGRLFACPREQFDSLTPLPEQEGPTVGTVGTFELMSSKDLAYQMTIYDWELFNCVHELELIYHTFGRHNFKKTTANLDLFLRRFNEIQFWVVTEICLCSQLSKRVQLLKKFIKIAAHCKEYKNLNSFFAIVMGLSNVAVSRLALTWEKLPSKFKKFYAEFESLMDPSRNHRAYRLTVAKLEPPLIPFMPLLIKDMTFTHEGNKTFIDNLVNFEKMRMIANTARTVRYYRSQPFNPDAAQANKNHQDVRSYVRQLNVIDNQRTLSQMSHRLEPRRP
# Chain of Pyruvate kinase PKM (Homo sapiens) (P14618 whole entry, looked up): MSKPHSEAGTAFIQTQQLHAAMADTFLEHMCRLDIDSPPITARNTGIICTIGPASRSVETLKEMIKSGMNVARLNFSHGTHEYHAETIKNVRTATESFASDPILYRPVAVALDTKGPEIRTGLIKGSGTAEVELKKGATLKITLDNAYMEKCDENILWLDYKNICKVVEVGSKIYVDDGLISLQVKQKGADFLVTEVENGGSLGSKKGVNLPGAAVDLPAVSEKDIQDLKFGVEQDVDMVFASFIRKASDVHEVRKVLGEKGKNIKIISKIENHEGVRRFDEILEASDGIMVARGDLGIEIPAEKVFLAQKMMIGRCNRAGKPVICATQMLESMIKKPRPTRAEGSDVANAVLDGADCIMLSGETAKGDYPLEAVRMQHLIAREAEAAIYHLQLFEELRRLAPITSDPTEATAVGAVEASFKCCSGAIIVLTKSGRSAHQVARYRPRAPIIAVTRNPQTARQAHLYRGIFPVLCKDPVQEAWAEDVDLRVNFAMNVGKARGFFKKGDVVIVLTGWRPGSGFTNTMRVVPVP
# Chain of Alpha-galactosidase A (Homo sapiens) (P06280 whole entry, looked up): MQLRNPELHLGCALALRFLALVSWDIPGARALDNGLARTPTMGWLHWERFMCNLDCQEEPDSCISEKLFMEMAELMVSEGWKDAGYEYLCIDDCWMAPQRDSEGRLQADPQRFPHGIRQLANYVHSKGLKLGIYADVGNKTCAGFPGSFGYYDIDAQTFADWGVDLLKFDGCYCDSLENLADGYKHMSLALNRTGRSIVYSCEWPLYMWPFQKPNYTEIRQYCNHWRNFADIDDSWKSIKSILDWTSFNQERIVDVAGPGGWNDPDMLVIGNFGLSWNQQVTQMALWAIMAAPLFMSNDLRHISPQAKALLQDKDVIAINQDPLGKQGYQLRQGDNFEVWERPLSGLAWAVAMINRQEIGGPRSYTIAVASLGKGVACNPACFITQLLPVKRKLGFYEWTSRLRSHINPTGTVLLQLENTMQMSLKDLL
# Chain of DNA repair nuclease/redox regulator APEX1 (Homo sapiens) (P27695 whole entry, looked up): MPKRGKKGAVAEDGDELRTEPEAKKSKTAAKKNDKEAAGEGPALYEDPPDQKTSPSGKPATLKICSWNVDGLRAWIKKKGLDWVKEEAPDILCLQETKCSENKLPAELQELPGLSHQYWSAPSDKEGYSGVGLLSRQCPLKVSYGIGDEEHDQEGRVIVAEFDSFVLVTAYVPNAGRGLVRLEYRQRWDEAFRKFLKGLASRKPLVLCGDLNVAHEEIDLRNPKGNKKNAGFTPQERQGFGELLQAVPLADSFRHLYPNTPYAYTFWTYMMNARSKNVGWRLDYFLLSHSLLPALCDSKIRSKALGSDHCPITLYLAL
# Chain of ATP-dependent DNA helicase Q1 (Homo sapiens) (P46063 whole entry, looked up): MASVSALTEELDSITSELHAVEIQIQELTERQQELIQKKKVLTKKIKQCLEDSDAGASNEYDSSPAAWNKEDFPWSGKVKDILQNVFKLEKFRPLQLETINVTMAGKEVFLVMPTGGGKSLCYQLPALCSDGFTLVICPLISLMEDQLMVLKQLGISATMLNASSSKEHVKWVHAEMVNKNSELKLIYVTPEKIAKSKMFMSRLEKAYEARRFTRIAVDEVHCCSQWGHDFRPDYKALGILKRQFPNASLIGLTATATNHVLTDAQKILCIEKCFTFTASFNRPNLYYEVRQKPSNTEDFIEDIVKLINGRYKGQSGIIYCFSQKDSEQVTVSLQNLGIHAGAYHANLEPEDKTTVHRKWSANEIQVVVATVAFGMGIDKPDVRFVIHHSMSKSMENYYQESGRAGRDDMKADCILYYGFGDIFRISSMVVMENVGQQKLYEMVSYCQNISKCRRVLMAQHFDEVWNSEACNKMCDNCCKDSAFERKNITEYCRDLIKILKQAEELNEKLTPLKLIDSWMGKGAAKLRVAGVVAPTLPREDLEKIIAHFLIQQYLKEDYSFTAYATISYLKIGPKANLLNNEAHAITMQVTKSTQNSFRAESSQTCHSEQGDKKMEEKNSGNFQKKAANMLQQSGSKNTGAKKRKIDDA
# Chain of Glutathione peroxidase 1 (Homo sapiens) (P07203 whole entry, looked up): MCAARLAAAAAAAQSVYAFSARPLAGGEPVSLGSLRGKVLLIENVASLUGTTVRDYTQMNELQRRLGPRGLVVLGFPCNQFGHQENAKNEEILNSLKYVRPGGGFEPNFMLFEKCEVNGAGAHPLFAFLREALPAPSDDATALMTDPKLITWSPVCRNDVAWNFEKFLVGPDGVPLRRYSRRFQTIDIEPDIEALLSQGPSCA
# Chain of Pyruvate kinase (Leishmania mexicana) (Q27686 2-499 E452W): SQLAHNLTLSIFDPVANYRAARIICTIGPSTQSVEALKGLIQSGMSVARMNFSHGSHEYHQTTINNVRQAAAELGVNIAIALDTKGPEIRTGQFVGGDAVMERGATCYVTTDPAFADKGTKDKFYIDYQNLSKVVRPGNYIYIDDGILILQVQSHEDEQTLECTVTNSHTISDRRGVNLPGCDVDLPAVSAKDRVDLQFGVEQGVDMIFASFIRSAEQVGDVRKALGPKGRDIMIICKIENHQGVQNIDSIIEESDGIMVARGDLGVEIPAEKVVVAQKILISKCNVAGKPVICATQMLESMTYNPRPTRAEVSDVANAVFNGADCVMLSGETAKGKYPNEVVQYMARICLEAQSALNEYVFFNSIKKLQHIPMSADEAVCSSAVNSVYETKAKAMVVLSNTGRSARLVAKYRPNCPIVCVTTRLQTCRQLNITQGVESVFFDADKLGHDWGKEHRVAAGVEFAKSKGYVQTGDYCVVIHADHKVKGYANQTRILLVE
compound,measurement,setting,value
CC(C)NC[C@@H](O)COc1ccc(CCOCC2CC2)cc1,outcome,[1],inactive
same,Potency,[2],0.631 µM (active)
same,Potency,[3],inactive
same,Potency,[4],inactive
same,Potency,[5],inactive
same,outcome,[6],inactive
O=C1CC[C@H](N2C(=O)c3ccccc3C2=O)C(=O)N1,outcome,[1],inactive
same,Potency,[2],inactive
same,outcome,[7],inactive
same,Potency,[3],inactive
same,outcome,[8],inactive
same,outcome,[9],inactive
same,outcome,[10],inactive
same,outcome,[6],inactive
CCCCCCCCCCCCC/C=C/[C@@H](O)[C@@H](N)CO,Potency,[11],inactive
same,Potency,[12],inactive
same,Potency,[13],inactive
C=C[C@H](N)CCC(=O)O,outcome,[1],inactive
same,outcome,[7],inactive
same,Potency,[3],inactive
same,outcome,[8],inactive
same,Potency,[4],inactive
same,outcome,[9],inactive
same,outcome,[6],inactive
CN(C)CCCSC(=N)N,Potency,[14],inactive
COC(=O)[C@@H]1[C@@H]2C[C@H]3c4[nH]c5ccccc5c4CCN3C[C@@H]2CC[C@@H]1O,"activity, negative = inhibition",[15]; parasite line A,13.9%
same,"activity, negative = inhibition",[15]; parasite line B,-2.77%
CC(N)=NCCC[C@H](N)C(=O)O,Potency,[4],inactive
NC[C@](O)(CS(=O)(=O)O)c1ccc(Cl)cc1,Potency,[4],inactive
COc1ccccc1NC(=O)Nc1nc(-c2cccnc2)nc2ccccc12,Potency,[11],inactive
same,Potency,[12],inactive
same,Potency,[13],inactive
S=C(S)O[C@@H]1C[C@@H]2C[C@H]1[C@@H]1CCC[C@H]21,Potency,[14],inactive
N[C@H](Cc1cnc[nH]1)C(=O)O,Potency,[16],inactive
O=C(O)c1c2ccccc2cc2ccccc12,outcome,[7],inactive
same,outcome,[8],inactive
CC(C)(C)c1ccc(S(=O)(=O)/C=C\C#N)cc1,outcome,[1],inactive
same,outcome,[10],inactive
same,outcome,[6],inactive
COc1cc(N)c(Cl)cc1C(=O)CCC1CCN(CCNS(C)(=O)=O)CC1,Potency,[2],0.251 µM (active)
NC1(C(=O)O)C[C@H](C(=O)O)[C@H](C(=O)O)C1 (stereo not given in full),Potency,[2],6.31 µM (active)
C=C1C(=O)O[C@@H]2[C@H]3O[C@]3(C)CC/C=C(\C)CC[C@@H]12,Potency,[17],inactive
same,Potency,[18],inactive
same,Potency,[19],3.72 µM (active)
same,Potency,[20],2.09 µM (active)
